Data taken from PubChem BioAssay (Tox21).
Where “and” joins values, the source holds several entries; their conditions need not be identical. Equal entries are not always repeated. A structure can be active in one record and inactive in another. Calls of active or inactive are those of the source. Unless noted, calls follow the shape of the dose curve; as a rule, active = well fitted curve in the direction sought with a large enough effect in the repeat runs; inconclusive = weak or mixed curves; inactive = no such curve, though single readings can be large; an effect the other way counts as inactive or inconclusive.

Key:
[1] = qHTS assay to identify small molecule antagonists of the thyroid receptor (TR) signaling pathway - cell viability counter screen (AID 743064); also: nearly all actives have a fitted effect of over 50% in size; also: potency is read from the fitted curve at half-maximal effect
How it was run: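 In-well cytotoxicity read by CellTiter-Fluor (30 min, 37 C) following 23.5 h exposure of GH3 cells bearing a TRE-luciferase sensor. Compounds were added alongside 1 nM (final) T3 to drive TR transactivation.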

[2] = qHTS assay to identify small molecule antagonists of the thyroid receptor (TR) signaling pathway (AID 743065); also: nearly all actives have a fitted effect of over 55% in size; also: potency is read from the fitted curve at half-maximal effect
How it was run: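 Antagonism measured as loss of luciferase signal in GH3 cells stably carrying a TRE-luciferase reporter, co-treated with compound and T3 (1 nM final) for 23.5 h at 37 C. Viability was read in the same well by CellTiter-Fluor.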

[3] = tested on: thyroid hormone receptor (rat, GH3 cells); experiment: qHTS assay to identify small molecule agonists of the thyroid receptor (TR) signaling pathway (AID 743066; calls by dose curve)
[4] = biological target: Estrogen receptor (Homo sapiens) (UniProt P03372); experiment: qHTS assay to identify small molecule antagonists of the estrogen receptor alpha (ER-alpha) signaling pathway (AID 743069; active = well fitted curve in the direction sought with a large enough effect in the signal ratio in the repeat runs, not every such curve was filed as active; inconclusive = weak or mixed curves, or effect the other way; inactive = no such curve, though single readings can be large or run the other way; the % refers to the signal ratio; also: potency is read from the fitted curve at half-maximal effect)
Estrogen receptor (Homo sapiens), sequence (P03372 whole entry, looked up): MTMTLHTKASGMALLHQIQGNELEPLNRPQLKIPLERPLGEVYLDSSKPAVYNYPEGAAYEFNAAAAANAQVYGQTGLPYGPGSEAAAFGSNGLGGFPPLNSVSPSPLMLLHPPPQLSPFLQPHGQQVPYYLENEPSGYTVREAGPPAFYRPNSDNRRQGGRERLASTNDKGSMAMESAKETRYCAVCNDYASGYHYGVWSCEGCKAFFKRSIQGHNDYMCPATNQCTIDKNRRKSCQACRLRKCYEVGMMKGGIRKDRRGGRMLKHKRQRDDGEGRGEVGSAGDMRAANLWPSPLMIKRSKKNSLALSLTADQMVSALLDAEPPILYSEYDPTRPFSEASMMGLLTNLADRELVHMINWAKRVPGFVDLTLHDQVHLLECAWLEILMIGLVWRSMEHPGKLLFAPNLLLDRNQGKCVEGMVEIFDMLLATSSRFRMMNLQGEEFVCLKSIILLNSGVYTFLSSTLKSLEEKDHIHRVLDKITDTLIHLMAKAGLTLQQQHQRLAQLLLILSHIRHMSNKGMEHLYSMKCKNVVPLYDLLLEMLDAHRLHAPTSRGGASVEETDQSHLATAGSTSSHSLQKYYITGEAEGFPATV
How it was run: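 Fluorescence intensity from a beta-lactamase FRET substrate served as the read-out. Cells: HEK293 with stably integrated ER-alpha-UAS-bla reporter. Agonist 17beta-estradiol was co-added with compounds; incubation 18 hr at 37C, substrate 2 hr at room temperature.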

[5] = qHTS assay to identify small molecule antagonists of the estrogen receptor alpha (ER-alpha) signaling pathway - cell viability counter screen (AID 743074; calls by dose curve; also: nearly all actives have a fitted effect of over 45% in size)
[6] = biological target: Estrogen receptor (Homo sapiens) (UniProt P03372); experiment: qHTS assay to identify small molecule agonists of the estrogen receptor alpha (ER-alpha) signaling pathway (AID 743075; calls by dose curve)
[7] = biological target: Estrogen receptor (Homo sapiens) (UniProt P03372); experiment: qHTS assay to identify small molecule agonists of the estrogen receptor alpha (ER-alpha) signaling pathway using the BG1 cell line (AID 743079); also: nearly all actives have a fitted effect of over 20% in size
[8] = qHTS assay to identify small molecule antagonists of the estrogen receptor alpha (ER-alpha) signaling pathway using the BG1 cell line (AID 743080; calls by dose curve;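 also: BG1 cells stimulated with 17beta-estradiol alongside compound; nearly all actives have a fitted effect of over 25% in size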); settings: BG1Luc4E2 ERE-luciferase antagonist mode, luminescence; activity change, negative = inhibition: at 70.3 µM (top of the series) unless noted
How it was run: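 Quantitative HTS on the Tox21 10K library: BG1 cells with endogenous ER-alpha and ERE-luciferase reporter, 17beta-estradiol stimulation, 21.5 h compound exposure, luminescence endpoint with parallel fluorescence cytotoxicity counter-read.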

[9] = qHTS assay to identify small molecule antagonists of the estrogen receptor alpha (ER-alpha) signaling pathway using the BG1 cell line - cell viability counter screen (AID 743081);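 also: compound given together with 17beta-estradiol as the ER stimulus; nearly all actives have a fitted effect of over 45% in size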
[10] = biological target: Aromatase (Homo sapiens) (UniProt P11511); experiment: qHTS assay to identify aromatase inhibitors (AID 743083); also: nearly all actives have a fitted effect of over 55% in size; also: potency is read from the fitted curve at half-maximal effect
Aromatase (Homo sapiens), sequence (P11511 whole entry, looked up): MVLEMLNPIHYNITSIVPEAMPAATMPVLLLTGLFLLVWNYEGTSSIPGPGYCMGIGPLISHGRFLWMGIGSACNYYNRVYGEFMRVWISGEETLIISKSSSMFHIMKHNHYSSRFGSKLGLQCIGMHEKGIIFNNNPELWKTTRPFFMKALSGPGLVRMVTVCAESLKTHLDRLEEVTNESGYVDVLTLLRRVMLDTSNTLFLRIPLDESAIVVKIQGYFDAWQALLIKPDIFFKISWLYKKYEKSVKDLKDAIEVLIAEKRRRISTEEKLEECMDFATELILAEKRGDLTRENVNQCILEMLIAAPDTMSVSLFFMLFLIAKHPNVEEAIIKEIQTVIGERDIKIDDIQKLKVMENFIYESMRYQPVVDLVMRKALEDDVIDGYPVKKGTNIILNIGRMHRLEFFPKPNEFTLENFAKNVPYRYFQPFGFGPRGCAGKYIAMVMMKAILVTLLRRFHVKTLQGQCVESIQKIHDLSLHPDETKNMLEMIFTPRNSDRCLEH

[11] = qHTS assay to identify aromatase inhibitors - cell viability counter screen (AID 743084);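 also: cells stimulated with testosterone during compound exposure; nearly all actives have a fitted effect of over 55% in size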
[12] = biological target: Peroxisome proliferator-activated receptor gamma (Homo sapiens) (UniProt P37231); experiment: qHTS assay to identify small molecule agonists of the peroxisome proliferator-activated receptor gamma (PPARg) signaling pathway (AID 743094; active = well fitted activation curve with a large enough effect in the signal ratio in the repeat runs, not every such curve was filed as active; inconclusive = weak or mixed curves, or effect the other way; inactive = no such curve, though single readings can be large or run the other way; the % refers to the signal ratio)
Peroxisome proliferator-activated receptor gamma (Homo sapiens), sequence (P37231 whole entry, looked up): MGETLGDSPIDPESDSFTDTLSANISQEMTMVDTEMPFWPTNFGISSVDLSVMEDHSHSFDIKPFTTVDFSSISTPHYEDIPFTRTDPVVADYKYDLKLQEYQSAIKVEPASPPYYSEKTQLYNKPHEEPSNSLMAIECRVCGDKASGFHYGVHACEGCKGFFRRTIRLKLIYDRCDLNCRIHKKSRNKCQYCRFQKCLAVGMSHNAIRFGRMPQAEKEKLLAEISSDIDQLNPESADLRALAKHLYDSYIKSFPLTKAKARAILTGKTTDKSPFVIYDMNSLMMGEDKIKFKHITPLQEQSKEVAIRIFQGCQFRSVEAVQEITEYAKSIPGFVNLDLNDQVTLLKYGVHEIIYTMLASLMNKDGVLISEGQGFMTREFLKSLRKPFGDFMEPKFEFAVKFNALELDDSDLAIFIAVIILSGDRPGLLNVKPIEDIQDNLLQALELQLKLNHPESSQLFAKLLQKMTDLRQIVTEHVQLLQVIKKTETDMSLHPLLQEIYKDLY
How it was run: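 Fluorescence-based beta-lactamase readout in HEK293H PPARg UAS-bla cells after 17 h compound exposure (37C) and 1 h B/G FRET substrate incubation at room temperature.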

[13] = biological target: Peroxisome proliferator-activated receptor gamma (Homo sapiens) (UniProt P37231); experiment: qHTS assay to identify small molecule antagonists of the peroxisome proliferator-activated receptor gamma (PPARg) signaling pathway (AID 743191; calls by dose curve; also: nearly all actives have a fitted effect of over 30% in size; also: potency is read from the fitted curve at half-maximal effect)
How it was run: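 Beta-lactamase reporter under UAS control in HEK293H PPARg-bla cells; compound treatment 17 h at 37C. Read-out: fluorescence intensity after 1 h room-temperature incubation with LiveBLAzer B/G FRET substrate.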

[14] = qHTS assay to identify small molecule antagonists of the peroxisome proliferator-activated receptor gamma (PPARg) signaling pathway - cell viability counter screen (AID 743194); settings: Potency: co-treated with 50 nM rosiglitazone unless noted; also: nearly all actives have a fitted effect of over 55% in size
How it was run: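 Viability was measured as CellTiter-Glo luminescence in GeneBLAzer PPARg UAS-bla HEK293H cells. These cells had been exposed 17 h at 37 C to compounds together with rosiglitazone at 50 nM final, with the beta-lactamase readout taken in the same wells.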

[15] = qHTS assay for small molecule agonists of the antioxidant response element (ARE) signaling pathway - cell viability counter screen (AID 743203; calls by dose curve; also: nearly all actives have a fitted effect of over 55% in size)
How it was run: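 Parallel cytotoxicity read-out for the ARE-bla screen: HepG2 reporter cells, 16 hrs with compounds, then CellTiter-Glo luminescence.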

[16] = qHTS assay for small molecule activators of the heat shock response signaling pathway - cell viability counter screen (AID 743209); also: nearly all actives have a fitted effect of over 50% in size
How it was run: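 To flag cytotoxic compounds, HSE-bla HeLa cells plated at 1500 cells/well were dosed for 5 h at 37 C, followed by the reporter FRET read and then CellTiter-Glo, with luminescence recorded 30 min after reagent addition.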

[17] = qHTS assay for small molecule agonists of the antioxidant response element (ARE) signaling pathway (AID 743202; active = well fitted activation curve with a large enough effect in the signal ratio in the repeat runs, not every such curve was filed as active; inconclusive = weak or mixed curves, or effect the other way; inactive = no such curve, though single readings can be large or run the other way; the % refers to the signal ratio)
How it was run: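 Beta-lactamase reporter activity, read as fluorescence intensity, reflects ARE/Nrf2 pathway induction in HepG2 cells after 16 h compound exposure at 37 C; substrate loading was 2 h at room temperature.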

[18] = qHTS assay to identify small molecule that activate the aryl hydrocarbon receptor (AhR) signaling pathway - cell viability counter screen (AID 743086);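 also: HepG2 liver cells carrying the AhR DRE luciferase reporter; nearly all actives have a fitted effect of over 45% in size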
How it was run: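 Cytotoxicity counter screen: CellTiter-Fluor signal (30 min, 37 C) in 4000 HepG2 cells/well carrying the DRE-luciferase reporter, following 24 h compound exposure at 37 C.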

[19] = biological target: Aryl hydrocarbon receptor (Homo sapiens) (UniProt P35869); experiment: qHTS assay to identify small molecule that activate the aryl hydrocarbon receptor (AhR) signaling pathway (AID 743085);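 also: HG2L7.5c1 human HepG2 liver cells with stably integrated DRE-driven firefly reporter; nearly all actives have a fitted effect of over 15% in size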
Aryl hydrocarbon receptor (Homo sapiens), sequence (P35869 whole entry, looked up): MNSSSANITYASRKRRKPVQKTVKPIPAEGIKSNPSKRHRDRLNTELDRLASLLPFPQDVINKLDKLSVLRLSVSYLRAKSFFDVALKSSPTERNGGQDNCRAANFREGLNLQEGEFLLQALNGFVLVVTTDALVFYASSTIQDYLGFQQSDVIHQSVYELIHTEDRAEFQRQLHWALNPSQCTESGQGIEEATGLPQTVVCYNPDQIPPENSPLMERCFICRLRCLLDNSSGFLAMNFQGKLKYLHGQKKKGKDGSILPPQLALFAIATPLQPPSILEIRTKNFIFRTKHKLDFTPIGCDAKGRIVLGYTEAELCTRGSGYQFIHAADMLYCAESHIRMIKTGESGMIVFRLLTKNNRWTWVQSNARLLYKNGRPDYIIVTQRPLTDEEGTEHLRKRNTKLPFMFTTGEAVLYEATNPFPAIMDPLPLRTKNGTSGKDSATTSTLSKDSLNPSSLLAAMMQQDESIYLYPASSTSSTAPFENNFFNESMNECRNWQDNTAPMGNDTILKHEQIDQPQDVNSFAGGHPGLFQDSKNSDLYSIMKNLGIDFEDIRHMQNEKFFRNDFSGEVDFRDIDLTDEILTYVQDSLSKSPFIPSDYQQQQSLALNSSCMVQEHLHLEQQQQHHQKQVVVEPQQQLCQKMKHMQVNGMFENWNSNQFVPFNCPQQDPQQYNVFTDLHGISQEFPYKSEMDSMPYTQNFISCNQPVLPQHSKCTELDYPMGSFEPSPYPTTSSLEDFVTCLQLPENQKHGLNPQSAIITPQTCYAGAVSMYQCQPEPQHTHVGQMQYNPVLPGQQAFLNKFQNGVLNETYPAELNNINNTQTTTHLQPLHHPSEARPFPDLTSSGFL
How it was run: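 Luminescence (ONE-Glo) from a dioxin-responsive-element luciferase reporter in HG2L7.5c1 HepG2 cells after 24 hr compound exposure at 37C; viability measured by CellTiter-Fluor fluorescence beforehand.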

Measured: Potency

OCCOc1ccccc1
not listed: [17] | [18] | [19]
inactive: all other assays above

Nc1ccc(Cl)cc1
active: [4] 9.95 µM [inconclusive] | [13] 0.0871 µM
not listed: [18] | [19]
inactive: all other assays above

C=CCOC(Cn1ccnc1)c1ccc(Cl)cc1Cl (stereo unspecified)
active: [1] 54.6 µM | [2] 23.7 µM and 61.3 µM and 30.6 µM | [10] 944 nM and 387 nM and 433 nM
inactive: [3] | [5] | [9] | [11] | [12] | [13] | [14] | [15] | [16]

O=C(O)c1nc(Cl)ccc1Cl
not listed: [12] | [13] | [18] | [19]
inactive: all other assays above

CCNc1nc(Cl)nc(NCC)n1
not listed: [19]
inactive: all other assays above

CCCC[n+]1ccccc1
not listed: [4] | [6] | [7] | [8] | [12] | [13] | [17]
inactive: all other assays above

Nc1ccc(-c2ccc(N)cc2)cc1
inactive and 1.92 µM (active): [10]
not listed: [8] | [17] | [19]
inactive: all other assays above
